This is part of a sample that, as a whole, favours compounds with a hit. Of some 83,000 tested, about 20% had one in any assay.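 Note: values are percent growth. 100 is the growth of untreated cells, values between 100 and 0 indicate rising inhibition; between -100 and 0 indicates cell death.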
Key:
Assay in all cases: NCI-60 one-dose screen, 48 h (100 = growth as untreated, 0 = no growth, -100 = all killed)
Settings in all cases: 10 µM unless noted; active = growth percent below 10; inactive = the rest
[1] = test system: HCT-15 colon
[2] = test system: HT29 colon
[3] = test system: SNB-75 CNS
[4] = test system: SNB-19 CNS
[5] = test system: PC-3 prostate
[6] = test system: SK-MEL-5 melanoma
[7] = test system: UACC-62 melanoma
[8] = test system: LOX IMVI melanoma
[9] = test system: SK-MEL-28 melanoma

Measured: growth

COc1cccc(-c2nn(C(C)(C)C)cc2-c2ccnc(NCCCNS(=O)(=O)c3cccc4ccccc34)c2)c1
inactive: [1] 108% | [2] 103% | [3] 71.2% | [4] 100% | [5] 106% | [6] 100% | [7] 108% | [8] 99.8% | [9] 112%

C=CC(=O)Nc1cccc(-c2nc(SC)nc(NCc3ccccc3)c2C#N)c1
inactive: [1] 58.4% | [2] 62.2% | [3] 19.6% | [4] 54.8% | [5] 74.8% | [6] 74% | [7] 61% | [8] 65.8% | [9] 82.4%

COc1ccc(Nc2nc(SC)nc(-c3cccc([N+](=O)[O-])c3)c2C#N)cc1
inactive: [1] 78.6% | [2] 70.3% | [3] 10.3% | [4] 79% | [5] 75.8% | [6] 70.9% | [7] 69.5% | [8] 70.8% | [9] 84.9%

CSc1nc(NCCN2CCOCC2)c(C#N)c(-c2cccc([N+](=O)[O-])c2)n1
inactive: [1] 97.4% | [2] 106% | [3] 62.8% | [4] 95.2% | [5] 97.4% | [6] 99.3% | [7] 87.4% | [8] 95.9% | [9] 103%

From PubChem BioAssay (NCI)
